The text below walks through data of PubChem BioAssay (Tox21).

SMILES strings stand for the structures. Results filed as inconclusive are left out. A call without a number means that no potency is given here. Activity calls are given as the source filed them. Calls follow the shape of the dose curve; as a rule, active = well fitted curve in the direction sought with a large enough effect in the repeat runs; inconclusive = weak or mixed curves; inactive = no such curve, though single readings can be large; an effect the other way counts as inactive or inconclusive.
Potency is read from the fitted curve at half-maximal effect.

Sequence of Luciferin 4-monooxygenase (Photinus pyralis) (P08659 whole entry, looked up): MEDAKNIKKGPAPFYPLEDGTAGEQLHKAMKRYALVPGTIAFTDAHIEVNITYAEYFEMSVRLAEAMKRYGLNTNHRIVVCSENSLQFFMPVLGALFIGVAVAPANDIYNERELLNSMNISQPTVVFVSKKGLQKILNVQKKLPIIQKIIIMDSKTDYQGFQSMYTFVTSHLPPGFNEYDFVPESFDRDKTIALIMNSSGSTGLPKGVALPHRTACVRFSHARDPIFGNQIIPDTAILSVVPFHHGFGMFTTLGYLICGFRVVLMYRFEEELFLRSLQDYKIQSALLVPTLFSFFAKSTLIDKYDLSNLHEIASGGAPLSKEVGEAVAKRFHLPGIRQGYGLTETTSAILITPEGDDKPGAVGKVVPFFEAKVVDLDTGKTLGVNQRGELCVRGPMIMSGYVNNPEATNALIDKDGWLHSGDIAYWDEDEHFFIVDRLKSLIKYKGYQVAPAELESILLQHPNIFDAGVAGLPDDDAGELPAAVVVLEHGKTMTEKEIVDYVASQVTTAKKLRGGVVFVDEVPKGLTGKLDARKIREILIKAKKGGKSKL

Test system in the first experiment: not listed separately
Description: qHTS assay to identify small molecule antagonists of the estrogen related receptor (ERR) signaling pathway from Tox21 library - cell viability counter screen (AID 1224834). Also: nearly all actives have a fitted effect of over 30% in size. The settings on record: ERR reporter cells viability, CellTiter-Fluor, 17.5 h; series mostly up to 92.4 µM. The procedure, abridged:
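In this quantitative HTS format, ERR cells receive compounds in DMSO and are incubated for 17.5 h at 37 C. Live-cell protease activity is then detected with CellTiter-Fluor.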
On the technique in general: Quantitative high-throughput screening tests each substance at several concentrations.
Turning to `CC(C)(C)N(NC(=O)c1ccc(Cl)cc1)C(=O)c1ccccc1`, the Potency is 12.1 µM (active).
Still for that read-out and setting: the result for `O=[N+]([O-])O[C@H]1CO[C@H]2[C@@H]1OC[C@H]2O[N+](=O)[O-]` reads “inactive”.
On to `COC(=O)Cc1ccccc1`, for which the Potency result was “inactive”.
Take `C#C[C@]1(O)CC[C@H]2[C@@H]3CCC4=CC(=O)CCC4=C3C=C[C@@]21CC`: the Potency was 21.1 µM (active).
`CC(O)CN1CCN(CC(=O)[O-])CCN(CC(=O)[O-])CCN(CC(=O)[O-])CC1.[Gd+3]` (centres undefined): the Potency entry is “inactive”.
The same measure, in the same setting: the result for `O=C(N/N=C/c1ccc([N+](=O)[O-])o1)c1cc([N+](=O)[O-])cc([N+](=O)[O-])c1O` reads 11.9 µM (active); that for `CCC(C)(C)c1ccc(O)c(C(C)(C)CC)c1`, 48 µM (active).
As to `O=C(Cc1ccccc1)c1ccccc1`, the Potency entry is “inactive”.
Same read-out and setting: the result for `O=C(O)C(F)(F)C(F)(F)C(F)(F)C(F)(F)C(F)(F)F` reads “inactive”.
For `CN1CC[C@]23c4c5ccc(O)c4O[C@H]2[C@@H](O)C=C[C@H]3[C@H]1C5`, the Potency entry was “inactive”.
With `ClCc1ccccc1Cl`, the Potency entry is “inactive”.
The same measure, in the same setting: the result for `CN(C1CCCCC1)C1CCCCC1` reads “inactive”.
For the compound `C=C(Cl)Cl`, the Potency entry is “inactive”.
Regarding `N#CC(C#N)=Cc1ccc(O)c(O)c1`, the Potency entry is “inactive”.
In the case of `CCOc1cccc(C2(N3CCN(c4ccccc4)CC3)CCC(C)CC2)c1` (centres undefined), the Potency result was “inactive”.

The next experiment addresses Luciferin 4-monooxygenase (Photinus pyralis) (UniProt P08659). Description: qHTS assay to identify small molecule inhibitors of firefly luciferase (AID 1224835). Also: nearly all actives have a fitted effect of over 25% in size. The settings on record: purified P. pyralis luciferase, luminescence inhibition; series mostly up to 115 µM. The method, boiled down: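 Biochemical qHTS: compounds run as interplate titrations against purified firefly enzyme, with D-luciferin and ATP each at its KM concentration. Light output recorded by CCD imaging.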
As to `Cc1nc(N(C)C)nc(OC(=O)N(C)C)c1C`, the Potency result was “inactive”.
For `FC(Cl)(Cl)C(F)(Cl)Cl`, the Potency result is “inactive”.
As to `CC(Oc1cccc(Cl)c1)C(=O)O` (centres undefined), the Potency result was “inactive”.
On the same count and under the same terms, the result for `CC(Cc1ccccc1)NCc1ccccc1Cl` (centres undefined) reads “inactive”; that for `CCCCOC(=O)CCC(=O)OCCCC`, “inactive”; that for `CCSCc1ccccc1OC(=O)NC`, “inactive”.
In the case of `CCCSP(=S)(OCC)Oc1ccc(SC)cc1` (centres undefined), the Potency entry was “inactive”.
As for `C[C@@H]1C[C@@H]([C@H](O)CC2CC(=O)NC(=O)C2)C(=O)[C@@H](C)C1`, the Potency result was “inactive”.
Turning to `O=C=NC1CCCCC1`, the Potency entry was “inactive”.
As to `C1CS1`, the Potency entry was “inactive”.
The same measure, in the same setting: with `O=C(N[C@H]1CN2CCC1CC2)c1ccc2c(c1)OCCO2` the entry was “inactive”.
`CON(C)C(=O)Nc1ccc(Cl)cc1`: the Potency result is “inactive”.
Same read-out and setting: with `CCOP(=S)(S)OCC` the figure was 33.4 µM (active); with `CCc1ccccc1N`, “inactive”.
Regarding `CCCC[N+]1(C)[C@@H]2CC(OC(=O)[C@H](CO)c3ccccc3)C[C@H]1[C@@H]1O[C@@H]12` (some centres undefined), the Potency entry is “inactive”.
Take `COc1cc(CC#N)cc(OC)c1OC`: the Potency entry is “inactive”.
In the case of `C[C@H]1O[C@H](OC2[C@@H](O)[C@@H](O)C(O)[C@H](O)[C@H]2O)[C@@H](N)C[C@@H]1N=C(N)C(=O)O` (some centres undefined), the Potency entry was “inactive”.
Same read-out and setting: with `CCOC(=O)c1cncn1C(C)c1ccccc1` (centres undefined) the entry was “inactive”; with `CCCCCCCCCCCCCCCl`, “inactive”.
Still for that read-out and setting: the result for `CC(C)(C)c1ccc(CCOc2ncnc3ccccc23)cc1` reads “inactive”; that for `N#CC(C#N)=C(C#N)C#N`, “inactive”.
For the compound `CCCCCCCCP(=O)(O)O`, the Potency result was “inactive”.
For `COc1cc(C[C@@H](C)N)c(OC)cc1Br`, the Potency entry was “inactive”.
For the compound `CC1(C)CC(=O)CC(C)(C)N1[O]`, the Potency result was “inactive”.
For the compound `CC(C)(C)N(NC(=O)c1ccc(Cl)cc1)C(=O)c1ccccc1`, the Potency entry is “inactive”.
Still for that read-out and setting: with `O=[N+]([O-])O[C@H]1CO[C@H]2[C@@H]1OC[C@H]2O[N+](=O)[O-]` the entry was “inactive”; with `COC(=O)Cc1ccccc1`, “inactive”.
Same read-out and setting: the result for `C#C[C@]1(O)CC[C@H]2[C@@H]3CCC4=CC(=O)CCC4=C3C=C[C@@]21CC` reads “inactive”; that for `CC(O)CN1CCN(CC(=O)[O-])CCN(CC(=O)[O-])CCN(CC(=O)[O-])CC1.[Gd+3]` (centres undefined), “inactive”.
With `O=C(N/N=C/c1ccc([N+](=O)[O-])o1)c1cc([N+](=O)[O-])cc([N+](=O)[O-])c1O`, the Potency is 21.9 µM (active).
On to `CCC(C)(C)c1ccc(O)c(C(C)(C)CC)c1`, for which the Potency entry is “inactive”.
Regarding `O=C(Cc1ccccc1)c1ccccc1`, the Potency was 71 µM (active).
The same measure, in the same setting: the result for `O=C(O)C(F)(F)C(F)(F)C(F)(F)C(F)(F)C(F)(F)F` reads “inactive”; that for `CN1CC[C@]23c4c5ccc(O)c4O[C@H]2[C@@H](O)C=C[C@H]3[C@H]1C5`, “inactive”.
For the compound `ClCc1ccccc1Cl`, the Potency entry is “inactive”.
On to `CN(C1CCCCC1)C1CCCCC1`, for which the Potency entry was “inactive”.
With `C=C(Cl)Cl`, the Potency result is “inactive”.
Regarding `N#CC(C#N)=Cc1ccc(O)c(O)c1`, the Potency entry is “inactive”.
Take `CCOc1cccc(C2(N3CCN(c4ccccc4)CC3)CCC(C)CC2)c1` (centres undefined): the Potency result was “inactive”.

Test system in a further experiment: not listed separately
Description: qHTS assay to identify small molecule agonists of the constitutive androstane receptor (CAR) signaling pathway - cell viability counter screen (AID 1224836). Also: nearly all actives have a fitted effect of over 45% in size. The settings on record: HepG2-CYP2B6-hCAR viability, CellTiter-Fluor, 23 h, PK11195 added to every well; series mostly up to 92.4 µM. The method, boiled down:
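Counter screen multiplexed with the CAR reporter readout: HepG2 cells co-transfected with hCAR and the CYP2B6-2.2kb construct receive a 15-concentration compound series and 0.75 uM PK11195 (final), then CellTiter-Fluor fluorescence is read after 23 h.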
Regarding `Cc1nc(N(C)C)nc(OC(=O)N(C)C)c1C`, the Potency entry was “inactive”.
With `CC(Oc1cccc(Cl)c1)C(=O)O` (centres undefined), the Potency result is “inactive”.
With `CC(Cc1ccccc1)NCc1ccccc1Cl` (centres undefined), the Potency entry was “inactive”.
Consider `CCSCc1ccccc1OC(=O)NC`, for which the Potency entry is “inactive”.
On the same count and under the same terms, with `C1CS1` the entry was “inactive”; with `CON(C)C(=O)Nc1ccc(Cl)cc1`, “inactive”; with `COc1cc(CC#N)cc(OC)c1OC`, “inactive”.
On to `C[C@H]1O[C@H](OC2[C@@H](O)[C@@H](O)C(O)[C@H](O)[C@H]2O)[C@@H](N)C[C@@H]1N=C(N)C(=O)O` (some centres undefined), for which the Potency entry is “inactive”.
Consider `CCCCCCCCCCCCCCCl`, for which the Potency entry is “inactive”.
For the compound `CC(C)(C)c1ccc(CCOc2ncnc3ccccc23)cc1`, the Potency result is “inactive”.
For `CCCCCCCCP(=O)(O)O`, the Potency entry is “inactive”.
`CC1(C)CC(=O)CC(C)(C)N1[O]`: the Potency entry is “inactive”.
With `O=[N+]([O-])O[C@H]1CO[C@H]2[C@@H]1OC[C@H]2O[N+](=O)[O-]`, the Potency result was “inactive”.
Take `COC(=O)Cc1ccccc1`: the Potency entry was “inactive”.
Turning to `CC(O)CN1CCN(CC(=O)[O-])CCN(CC(=O)[O-])CCN(CC(=O)[O-])CC1.[Gd+3]` (centres undefined), the Potency result was “inactive”.
Regarding `CCC(C)(C)c1ccc(O)c(C(C)(C)CC)c1`, the Potency was 60.4 µM (active).
Same read-out and setting: the result for `O=C(Cc1ccccc1)c1ccccc1` reads “inactive”.
`CN1CC[C@]23c4c5ccc(O)c4O[C@H]2[C@@H](O)C=C[C@H]3[C@H]1C5`: the Potency entry is “inactive”.
The same measure, in the same setting: with `C=C(Cl)Cl` the entry was “inactive”; with `N#CC(C#N)=Cc1ccc(O)c(O)c1`, “inactive”.
